For five targets, log2 fold change results are on record in the supplement of paper PMC12819154, “High-throughput peptide-centric local stability assay extends protein–ligand identification to membrane proteins, tissues and bacteria” (Nature Structural & Molecular Biology, 2025).

UniProt Q96CW1, sequence (Q96CW1 whole entry): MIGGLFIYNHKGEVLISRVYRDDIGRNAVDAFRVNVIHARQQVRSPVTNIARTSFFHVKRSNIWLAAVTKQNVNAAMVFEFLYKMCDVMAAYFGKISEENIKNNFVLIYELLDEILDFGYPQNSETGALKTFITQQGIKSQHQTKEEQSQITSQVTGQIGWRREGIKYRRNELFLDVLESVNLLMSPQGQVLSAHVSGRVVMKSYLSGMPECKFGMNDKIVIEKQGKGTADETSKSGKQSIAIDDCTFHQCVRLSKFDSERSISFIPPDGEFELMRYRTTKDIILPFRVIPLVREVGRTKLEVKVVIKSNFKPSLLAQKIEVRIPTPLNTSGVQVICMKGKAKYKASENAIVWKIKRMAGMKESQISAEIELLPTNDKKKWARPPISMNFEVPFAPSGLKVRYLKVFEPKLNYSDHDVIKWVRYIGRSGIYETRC
UniProt P78527, sequence (P78527 whole entry): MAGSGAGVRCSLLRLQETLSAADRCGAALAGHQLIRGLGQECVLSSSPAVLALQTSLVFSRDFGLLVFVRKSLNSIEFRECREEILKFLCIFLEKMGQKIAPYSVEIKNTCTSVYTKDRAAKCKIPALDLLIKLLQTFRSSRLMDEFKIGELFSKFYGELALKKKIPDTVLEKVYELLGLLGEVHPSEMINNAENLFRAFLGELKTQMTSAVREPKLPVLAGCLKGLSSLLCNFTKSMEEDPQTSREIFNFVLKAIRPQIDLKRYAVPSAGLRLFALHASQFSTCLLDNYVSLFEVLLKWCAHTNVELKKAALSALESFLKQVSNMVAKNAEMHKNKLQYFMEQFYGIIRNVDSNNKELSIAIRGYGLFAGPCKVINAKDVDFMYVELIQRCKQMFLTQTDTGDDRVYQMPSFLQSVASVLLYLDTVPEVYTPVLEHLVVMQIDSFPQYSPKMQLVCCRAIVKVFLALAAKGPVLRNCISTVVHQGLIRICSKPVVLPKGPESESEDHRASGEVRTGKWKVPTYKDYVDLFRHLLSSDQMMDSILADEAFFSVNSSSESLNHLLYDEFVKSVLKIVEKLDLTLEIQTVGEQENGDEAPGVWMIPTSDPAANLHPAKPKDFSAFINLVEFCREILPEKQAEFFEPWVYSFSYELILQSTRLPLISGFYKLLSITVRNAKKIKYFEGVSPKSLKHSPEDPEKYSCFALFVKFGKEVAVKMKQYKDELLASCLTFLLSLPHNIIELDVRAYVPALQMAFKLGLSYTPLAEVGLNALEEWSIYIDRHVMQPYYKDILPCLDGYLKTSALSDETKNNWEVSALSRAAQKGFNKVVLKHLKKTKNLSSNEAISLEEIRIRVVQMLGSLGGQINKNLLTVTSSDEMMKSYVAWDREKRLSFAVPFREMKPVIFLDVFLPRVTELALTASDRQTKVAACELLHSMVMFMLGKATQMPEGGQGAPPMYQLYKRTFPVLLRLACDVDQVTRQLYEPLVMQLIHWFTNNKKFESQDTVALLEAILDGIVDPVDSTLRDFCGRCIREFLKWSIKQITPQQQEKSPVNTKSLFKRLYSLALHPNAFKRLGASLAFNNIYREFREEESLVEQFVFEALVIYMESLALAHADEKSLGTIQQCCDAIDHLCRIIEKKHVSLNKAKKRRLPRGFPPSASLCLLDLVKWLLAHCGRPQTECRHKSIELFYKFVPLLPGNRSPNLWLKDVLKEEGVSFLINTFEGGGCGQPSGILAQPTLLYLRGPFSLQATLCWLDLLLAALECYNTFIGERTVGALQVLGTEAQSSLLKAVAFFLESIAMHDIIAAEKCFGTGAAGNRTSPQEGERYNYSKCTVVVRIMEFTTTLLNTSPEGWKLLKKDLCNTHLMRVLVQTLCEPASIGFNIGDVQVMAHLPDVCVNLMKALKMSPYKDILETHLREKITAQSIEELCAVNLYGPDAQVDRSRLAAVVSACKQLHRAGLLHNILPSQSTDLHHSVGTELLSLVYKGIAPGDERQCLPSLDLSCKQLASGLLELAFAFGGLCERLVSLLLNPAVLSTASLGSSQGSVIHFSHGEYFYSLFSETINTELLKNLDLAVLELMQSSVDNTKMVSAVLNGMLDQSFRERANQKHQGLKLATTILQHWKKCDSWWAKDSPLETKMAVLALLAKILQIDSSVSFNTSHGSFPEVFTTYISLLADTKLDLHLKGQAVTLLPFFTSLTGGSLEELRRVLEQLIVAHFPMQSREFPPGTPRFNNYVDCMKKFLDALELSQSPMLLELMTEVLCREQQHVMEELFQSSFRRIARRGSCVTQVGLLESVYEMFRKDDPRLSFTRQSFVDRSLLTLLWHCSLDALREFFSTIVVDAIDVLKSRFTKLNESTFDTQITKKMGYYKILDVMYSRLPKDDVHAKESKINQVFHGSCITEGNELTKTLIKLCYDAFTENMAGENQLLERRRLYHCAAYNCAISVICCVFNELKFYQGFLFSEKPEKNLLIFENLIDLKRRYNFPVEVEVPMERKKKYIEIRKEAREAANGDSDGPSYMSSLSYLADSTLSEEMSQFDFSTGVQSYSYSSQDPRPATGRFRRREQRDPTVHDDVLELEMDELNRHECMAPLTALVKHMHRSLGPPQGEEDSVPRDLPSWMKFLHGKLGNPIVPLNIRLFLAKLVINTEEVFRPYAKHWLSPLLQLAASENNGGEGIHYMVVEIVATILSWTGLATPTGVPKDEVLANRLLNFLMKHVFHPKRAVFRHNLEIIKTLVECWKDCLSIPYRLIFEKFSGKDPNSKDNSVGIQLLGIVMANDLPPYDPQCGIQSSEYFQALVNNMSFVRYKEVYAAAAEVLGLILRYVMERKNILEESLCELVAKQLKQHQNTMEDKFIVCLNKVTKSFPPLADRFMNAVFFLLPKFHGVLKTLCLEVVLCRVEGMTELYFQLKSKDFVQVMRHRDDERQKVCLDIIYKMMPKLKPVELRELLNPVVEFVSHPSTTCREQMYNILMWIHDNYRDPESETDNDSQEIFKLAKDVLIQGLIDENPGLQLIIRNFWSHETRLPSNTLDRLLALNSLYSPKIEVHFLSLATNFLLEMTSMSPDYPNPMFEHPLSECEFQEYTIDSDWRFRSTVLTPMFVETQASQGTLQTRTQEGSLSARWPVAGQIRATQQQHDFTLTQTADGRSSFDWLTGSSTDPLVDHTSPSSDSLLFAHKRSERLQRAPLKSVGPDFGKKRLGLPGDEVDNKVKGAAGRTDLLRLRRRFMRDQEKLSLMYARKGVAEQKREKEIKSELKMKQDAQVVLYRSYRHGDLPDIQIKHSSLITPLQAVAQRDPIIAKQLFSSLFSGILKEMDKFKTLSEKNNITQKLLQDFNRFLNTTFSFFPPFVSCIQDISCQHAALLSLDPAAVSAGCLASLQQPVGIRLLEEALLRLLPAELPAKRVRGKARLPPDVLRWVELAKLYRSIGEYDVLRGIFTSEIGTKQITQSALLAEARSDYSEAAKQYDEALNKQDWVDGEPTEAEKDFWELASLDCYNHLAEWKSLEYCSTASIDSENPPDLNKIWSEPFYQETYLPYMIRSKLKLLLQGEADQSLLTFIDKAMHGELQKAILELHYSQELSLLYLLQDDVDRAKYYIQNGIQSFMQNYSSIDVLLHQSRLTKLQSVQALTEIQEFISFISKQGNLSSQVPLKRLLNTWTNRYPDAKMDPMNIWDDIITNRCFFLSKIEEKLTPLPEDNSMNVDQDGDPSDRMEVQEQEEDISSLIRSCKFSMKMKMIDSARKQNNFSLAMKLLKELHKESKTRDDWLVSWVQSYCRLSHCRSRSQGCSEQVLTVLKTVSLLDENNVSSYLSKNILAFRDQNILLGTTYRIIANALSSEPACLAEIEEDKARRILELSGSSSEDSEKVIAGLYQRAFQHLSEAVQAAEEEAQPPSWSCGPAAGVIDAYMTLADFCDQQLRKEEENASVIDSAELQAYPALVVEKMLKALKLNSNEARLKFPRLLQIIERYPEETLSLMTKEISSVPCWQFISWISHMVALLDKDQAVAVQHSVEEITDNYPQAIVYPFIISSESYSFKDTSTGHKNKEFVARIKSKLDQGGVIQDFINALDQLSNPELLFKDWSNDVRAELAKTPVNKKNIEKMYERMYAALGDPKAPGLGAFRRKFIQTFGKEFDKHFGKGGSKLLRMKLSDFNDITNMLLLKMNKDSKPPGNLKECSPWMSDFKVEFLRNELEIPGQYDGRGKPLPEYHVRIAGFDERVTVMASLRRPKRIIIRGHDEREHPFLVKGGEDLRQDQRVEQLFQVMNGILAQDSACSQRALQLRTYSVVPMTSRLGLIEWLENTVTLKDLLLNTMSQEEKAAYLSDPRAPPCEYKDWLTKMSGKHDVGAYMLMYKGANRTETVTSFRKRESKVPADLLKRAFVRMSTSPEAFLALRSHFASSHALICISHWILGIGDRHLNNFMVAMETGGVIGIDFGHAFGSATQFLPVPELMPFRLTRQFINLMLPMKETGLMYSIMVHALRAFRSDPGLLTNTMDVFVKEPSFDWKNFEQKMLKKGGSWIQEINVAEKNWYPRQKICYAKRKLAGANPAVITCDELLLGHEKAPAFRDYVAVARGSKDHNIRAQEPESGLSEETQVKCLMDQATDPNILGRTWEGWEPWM

Compound in the test: CN[C@@H]1C[C@H]2O[C@@](C)([C@@H]1OC)n1c3ccccc3c3c4c(c5c6ccccc6n2c5c31)C(=O)NC4 [staurosporine]
The experiment in a line: log2 fold change of tryptic peptide abundance, ligand vs vehicle (limited proteolysis) (log2 ratio); higher = more trypsin-susceptible (destabilized). As to conditions: ligand concentration: 20 uM; sample: K562 cleared lysate; digestion: 4 min, 22 C (HT-PELSA RT4min, Orbitrap Astral).
Take “UniProt P78527 (peptide sequence: GYGLFAGPCK, peptide start residue: 365)”: the log2 fold change amounted to 0.189.
Regarding “THRAP3 (peptide sequence: SYSPAHNR, peptide start residue: 53) (UniProt Q9Y2W1)”, the log2 fold change was found to be 2.27.
Next, “RPS6KA2 (peptide sequence: ADPSQFELLK, peptide start residue: 63) (UniProt Q15349)”: -1; “OSBP (peptide sequence: TRIPYKPNYSLNLWSIMK, peptide start residue: 407) (UniProt P22059)”: 0.573.
Next, “UniProt Q96CW1 (peptide sequence: TFITQQGIK, peptide start residue: 131)”: 0.558.
